# Reference: PubChem BioAssay AID1159580 (chemical genetic matrix, 2015)
# Values joined by “and” are separate entries in the source; they are usually repeats but may differ in a detail not shown here. Equal values may be shown once. Hit rate of the full screen: of about 5,500 compounds, about 2,000 (36%) were called active. Another 18% or so got no clear call; they are omitted. The list shows a part of the results. Values without a mark were called inactive. Rule as the data show it: active = normalized growth mostly below about 0.91 (no sharp cut-off); inconclusive = no clear call, values can overlap the other calls; inactive = mostly above about 0.92.
# Assay: chemical genetic growth profiling, strain panel (AID 1159580);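 also: tested at 20 µM; growth read once vehicle control cultures reached saturation at 30 °C; 1 = growth at the plate median or of vehicle wells; lower values mean less growth of the strain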
# Conditions: S. cerevisiae deletion strains, growth OD
smiles,measurement,setting,value
COC(=O)c1c(C)c2c(c(C)c1O)OC(=O)c1c(C)c(Cl)c(O)c(Cl)c1O2,normalized growth,"locus YAL021C, strain ccr4, active compounds read low",0.943
same,normalized growth,"locus YAL026C, strain drs2, active compounds read low",0.951
same,normalized growth,"locus YAL030W, strain snc1, active compounds read low",0.969
same,normalized growth,"locus YBL061C, strain skt5, active compounds read low",0.968
same,normalized growth,"locus YBR009C, strain hhf1, active compounds read low",0.935
same,normalized growth,"locus YBR021W, strain FUR4, active compounds read low",0.962
same,normalized growth,"locus YBR023C, strain chs3, active compounds read low",0.959
same,normalized growth,"locus YBR171W, strain sec66, active compounds read low",0.975
same,normalized growth,"locus YBR229C, strain ROT2, active compounds read low",0.985
same,normalized growth,"locus YBR231C, strain swc5, active compounds read low",0.976
same,normalized growth,"locus YBR279W, strain paf1, active compounds read low",0.944
same,normalized growth,"locus YCL011C, strain gbp2, active compounds read low",0.96
same,normalized growth,"locus YCL016C, strain dcc1, active compounds read low",0.967
same,normalized growth,"locus YCL029C, strain bik1, active compounds read low",1.03
same,normalized growth,"locus YCL069W, strain vba3, active compounds read low",0.944
same,normalized growth,"locus YCR088W, strain abp1, active compounds read low",0.96
same,normalized growth,"locus YDL005C, strain med2, active compounds read low",0.947
same,normalized growth,"locus YDL035C, strain GPR1, active compounds read low",0.894
same,normalized growth,"locus YDL040C, strain nat1, active compounds read low",0.943
same,normalized growth,"locus YDL074C, strain BRE1, active compounds read low",0.926
same,normalized growth,"locus YDL101C, strain DUN1, active compounds read low",0.98
same,normalized growth,"locus YDL134C, strain PPH21, active compounds read low",0.941
same,normalized growth,"locus YDL185W, strain tfp1, active compounds read low",0.995
same,normalized growth,"locus YDL192W, strain arf1, active compounds read low",0.922
same,normalized growth,"locus YDR001C, strain nth1, active compounds read low",0.969
same,normalized growth,"locus YDR069C, strain doa4, active compounds read low",0.967
same,normalized growth,"locus YDR101C, strain arx1, active compounds read low",1
same,normalized growth,"locus YDR137W, strain rgp1, active compounds read low",0.87
same,normalized growth,"locus YDR159W, strain sac3, active compounds read low",0.902
same,normalized growth,"locus YDR162C, strain NBP2, active compounds read low",0.734 (active)
same,normalized growth,"locus YDR195W, strain ref2",1.03
same,normalized growth,"locus YDR297W, strain sur2, active compounds read low",0.944
same,normalized growth,"locus YDR318W, strain mcm21, active compounds read low",0.975
same,normalized growth,"locus YDR334W, strain swr1, active compounds read low",0.939
same,normalized growth,"locus YDR335W, strain msn5, active compounds read low",0.939
same,normalized growth,"locus YDR388W, active compounds read low",0.984
same,normalized growth,"locus YDR392W, strain spt3, active compounds read low",0.617 (active)
same,normalized growth,"locus YDR502C, strain sam2, active compounds read low",0.96
same,normalized growth,"locus YEL003W, strain gim4, active compounds read low",0.969
same,normalized growth,"locus YEL037C, strain rad23, active compounds read low",0.957
same,normalized growth,"locus YEL061C, strain CIN8 (second series), active compounds read low",0.961
same,normalized growth,"locus YEL061C, strain CIN8, active compounds read low",0.986
same,normalized growth,"locus YER015W, strain faa2, active compounds read low",0.977
same,normalized growth,"locus YER016W, strain bim1, active compounds read low",0.96
same,normalized growth,"locus YER110C, active compounds read low",1.03
same,normalized growth,"locus YER111C, strain swi4, active compounds read low",0.979
same,normalized growth,"locus YER155C, strain BEM2 (second series), active compounds read low",0.97
same,normalized growth,"locus YER155C, strain BEM2, active compounds read low",1.01
same,normalized growth,"locus YER167W, strain BCK2, active compounds read low",0.937
same,normalized growth,"locus YFR010W, strain ubp6, active compounds read low",0.952
same,normalized growth,"locus YGL078C, strain dbp3, active compounds read low",0.991
same,normalized growth,"locus YGL086W, strain mad1, active compounds read low",0.962
same,normalized growth,"locus YGL167C, strain pmr1, active compounds read low",0.95
same,normalized growth,"locus YGL173C, strain kem1, active compounds read low",0.966
same,normalized growth,"locus YGL227W, strain vid30, active compounds read low",0.969
same,normalized growth,"locus YGL240W, strain doc1, active compounds read low",0.93
same,normalized growth,"locus YGL248W, strain PDE1, active compounds read low",0.983
same,normalized growth,"locus YGL253W, strain hxk2, active compounds read low",0.952
same,normalized growth,"locus YGR135W, strain pre9, active compounds read low",0.964
same,normalized growth,"locus YGR229C, strain SMI1, active compounds read low",0.462 (active)
same,normalized growth,"locus YGR252W, strain gcn5, active compounds read low",0.927
same,normalized growth,"locus YHR013C, strain ard1, active compounds read low",0.946
same,normalized growth,"locus YHR027C, strain rpn1, active compounds read low",0.957
same,normalized growth,"locus YHR030C, strain SLT2, active compounds read low",0.992 and 0.949
same,normalized growth,"locus YHR079C, strain IRE1 (second series), active compounds read low",1.03
same,normalized growth,"locus YHR079C, strain IRE1, active compounds read low",0.94
same,normalized growth,"locus YHR094C, strain hxt1, active compounds read low",1.03
same,normalized growth,"locus YHR129C, strain ARP1, active compounds read low",0.973
same,normalized growth,"locus YHR142W, strain chs7, active compounds read low",0.849 (active)
same,normalized growth,"locus YHR200W, strain rpn10, active compounds read low",0.993
same,normalized growth,"locus YIL066C, strain RNR3, active compounds read low",0.892
same,normalized growth,"locus YIL073C, strain SPO22, active compounds read low",0.976
same,normalized growth,"locus YIL125W, strain kgd1, active compounds read low",1.01
same,normalized growth,"locus YIR030C, strain dcg1, active compounds read low",1.02
same,normalized growth,"locus YJL092W, strain hpr5, active compounds read low",0.979
same,normalized growth,"locus YJL095W, strain BCK1 (second series), active compounds read low",0.955
same,normalized growth,"locus YJL095W, strain BCK1, active compounds read low",0.84 and 0.969
same,normalized growth,"locus YJL115W, strain asf1, active compounds read low",0.956
same,normalized growth,"locus YJL129C, strain trk1, active compounds read low",0.9
same,normalized growth,"locus YJL134W, strain LCB3, active compounds read low",1
same,normalized growth,"locus YJL154C, strain vps35, active compounds read low",0.967
same,normalized growth,"locus YJL164C, strain tpk1, active compounds read low",0.926
same,normalized growth,"locus YJL166W, strain qcr8, active compounds read low",0.94
same,normalized growth,"locus YJL168C, strain set2, active compounds read low",0.997
same,normalized growth,"locus YJL187C, strain SWE1 (second series), active compounds read low",0.966
